# The supplement of paper PMC6555819
# System: PPARg homodimer (NR concentration 180 nM)
# Experiment: PBM binding z-score (relative to random genomic background probes); higher = stronger binding; sequences stand for … in GC…GCGATTGACAGCGTAGAATGAAGG
# In short: (§1)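 For binding z-scores, the reference was random background probes on custom Agilent 4×180K protein-binding microarrays. These arrays were incubated 1 h with ligand-free nuclear receptor dimers in PBS pH 7.4, 2% milk, 0.02% Triton X-100, 1 mM DTT, 0.2 mg/mL BSA and 0.4 mg/ml salmon testes DNA. Fluorescence was scanned after antibody detection of each partner (one per run) and regression-normalized.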
row,Sequence,PBM binding z-score
1,ACTCGGAGGACAAGGGTCAGAGCTACGCCAGTGA,1.36
2,AGAATTAGGTTATACGTAGATCAGGGAAGAAAGT,1.25
3,ATATGTAGGTTATCGGTTCATTCAGTTTGCGCAT,2.66
4,TCTGCTAGGTCAGTTGGTAAGCTAACGAGCTGCC,-0.393
5,ACTAGCAGGCCAAGGGTCACTCAGGATTAGTCCG,4.08
6,CCTAGAAGGCCAGGGTCACTCAAGCATTTCGCTT,1.89
7,ATCTCTAGGTAAAGTTCAGTGTAAGATCGATAGA,2.13
8,CTAACTAGGTCAAGGACAGTGAATCTCCGCACGC,3.48
9,ACTATTAGGTGACTTAGGGCAACCGATACGACGC,0.861
10,CCTACTGGGCCAAAAAGATCATTGATGCCGATAA,0.38
11,CCAGACAGGTGAAAGGTAACTCGGTCTGGTACGC,0.981
12,TCTAGTTGGTCAAAGGTCACACATTCGAAATGCG,4.05
13,TCTAGTTGGTCGAAGGTCACACACTCGAAATGCG,3.06
14,ATCTCTAGCTAACCAAGTTCAGTGAATGCCGAAC,0.651
15,CGTCCAAGGTCAGCAAGTCAGTGAAAGCGACGTG,2.24
16,ATCGAAAGGTCGATGTGAGTATAGAGAAAGGGAA,0.753
17,TTACCAAGGTGAACGTCGTTGATCCCTCTGTAGA,0.021
18,AGAACGAGGGCACGCTGAGTTGATAGCAGAGTAG,0.297
19,CATACAGGGTCAGCTAGGCGAGAGTAGGGACGGC,1.41
20,CGTCCATGGTCAATGCTAGGTCAGTGAAAGCATT,0.231

row,Sequence,PBM binding z-score
1,CCGACTGGTGCAGAAAGGTTACCATACCATCCGG,1.03
2,ATACGTAGGTTAGCTGGGGTCATTCAGACTAGGC,1.82
3,TCTAGTTGGTCACGGTGGTCACACACGACGGGTA,0.94
4,ATATGTAGGTTAAGGGTTATTCAGGTTGGTTCGC,2.78
5,TCTGCTACGTCAGTTGGTCAGCTAACGAGCTGCC,-2.23
6,TCATATAGGTAAACAGGGGAAAGTCCGTAAGTTA,1.18
7,ACTATTAGTTGAGACGAGGGCAACCGCTAGGTTG,0.0959
8,TCTCTGAGGACACGAAAGGTCAGAGCTCGACATC,2.33
9,CCTAATGGGCCACGAAAGGTCATTGATTCAGTGA,2.38
10,TCTAGTTGGTCAAAGGTCACACGCTCGAAATGCG,5.16
11,CCTATTGGGCCATCAGGTCATTGATATCAACGTT,1.42
12,TGAATGAGGTTAAAGAGCAGGGAACGTGGCGTCG,0.719
13,GTTCGGAGGACAAGGTCAGAGCTTTGTCCGTAGA,1.25
14,TCATATAGGTAATACAGGTGAAAGCCGGCATCTA,1.14
15,GCTTACGGGTCAAAGGTTATTGCATGAATAGAAT,3.22
16,TCTAGTAGGTTACCAATGGGGCATTCAGCTTTCT,0.405
17,CGAACGATGGCATGAGTTGATAGCAAATGCCGAT,0.126
18,CCGACTGGGGCCGAAAGGTTACCATACCATCCGG,0.848
19,CGTCCAAGGTCAAAGGTCAGTTAAGAGATGACGG,3.01
20,CCTAGCAGGCCAGGGTCACTCAAGCATTTCGCTT,1.04

# System: PXR:RXRa (NR concentration 270 nM, RXRa partner concentration 90 nM)
# Experiment: as above
# In short: as §1
row,Sequence,PBM binding z-score
1,ACTCGGAGGACAAGGGTCAGAGCTACGCCAGTGA,1.93
2,AGAATTAGGTTATACGTAGATCAGGGAAGAAAGT,0.291
3,ATATGTAGGTTATCGGTTCATTCAGTTTGCGCAT,3.48
4,TCTGCTAGGTCAGTTGGTAAGCTAACGAGCTGCC,-0.186
5,ACTAGCAGGCCAAGGGTCACTCAGGATTAGTCCG,3.21
6,CCTAGAAGGCCAGGGTCACTCAAGCATTTCGCTT,2.81
7,ATCTCTAGGTAAAGTTCAGTGTAAGATCGATAGA,2.21
8,CTAACTAGGTCAAGGACAGTGAATCTCCGCACGC,1.21
9,ACTATTAGGTGACTTAGGGCAACCGATACGACGC,0.146
10,CCTACTGGGCCAAAAAGATCATTGATGCCGATAA,-0.395
11,CCAGACAGGTGAAAGGTAACTCGGTCTGGTACGC,0.75
12,TCTAGTTGGTCAAAGGTCACACATTCGAAATGCG,5.8
13,TCTAGTTGGTCGAAGGTCACACACTCGAAATGCG,3.66
14,ATCTCTAGCTAACCAAGTTCAGTGAATGCCGAAC,1.32
15,CGTCCAAGGTCAGCAAGTCAGTGAAAGCGACGTG,2.38
16,ATCGAAAGGTCGATGTGAGTATAGAGAAAGGGAA,1.77
17,TTACCAAGGTGAACGTCGTTGATCCCTCTGTAGA,0.627
18,AGAACGAGGGCACGCTGAGTTGATAGCAGAGTAG,1.28
19,CATACAGGGTCAGCTAGGCGAGAGTAGGGACGGC,1.83
20,CGTCCATGGTCAATGCTAGGTCAGTGAAAGCATT,0.368

row,Sequence,PBM binding z-score
1,CCGACTGGTGCAGAAAGGTTACCATACCATCCGG,1
2,ATACGTAGGTTAGCTGGGGTCATTCAGACTAGGC,6.17
3,TCTAGTTGGTCACGGTGGTCACACACGACGGGTA,0.537
4,ATATGTAGGTTAAGGGTTATTCAGGTTGGTTCGC,2.84
5,TCTGCTACGTCAGTTGGTCAGCTAACGAGCTGCC,-0.876
6,TCATATAGGTAAACAGGGGAAAGTCCGTAAGTTA,0.921
7,ACTATTAGTTGAGACGAGGGCAACCGCTAGGTTG,1.55
8,TCTCTGAGGACACGAAAGGTCAGAGCTCGACATC,4.09
9,CCTAATGGGCCACGAAAGGTCATTGATTCAGTGA,5.44
10,TCTAGTTGGTCAAAGGTCACACGCTCGAAATGCG,6
11,CCTATTGGGCCATCAGGTCATTGATATCAACGTT,1.84
12,TGAATGAGGTTAAAGAGCAGGGAACGTGGCGTCG,1.53
13,GTTCGGAGGACAAGGTCAGAGCTTTGTCCGTAGA,1.67
14,TCATATAGGTAATACAGGTGAAAGCCGGCATCTA,0.985
15,GCTTACGGGTCAAAGGTTATTGCATGAATAGAAT,6.21
16,TCTAGTAGGTTACCAATGGGGCATTCAGCTTTCT,0.365
17,CGAACGATGGCATGAGTTGATAGCAAATGCCGAT,-0.184
18,CCGACTGGGGCCGAAAGGTTACCATACCATCCGG,1.29
19,CGTCCAAGGTCAAAGGTCAGTTAAGAGATGACGG,6.49
20,CCTAGCAGGCCAGGGTCACTCAAGCATTTCGCTT,2.63
